# Measurements taken from PubChem BioAssay AID2227 (Johns Hopkins Ion Channel Center, 2009).
# In all, about 310,000 compounds went through this assay and about 1,300 (0.42%) were called active.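 Rule for the calls: active = B-score of calcium response area above 5 SD of library B-scores, with initial fluorescence ratio within 5 SD of library; inactive = the rest.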 For the sample, actives were picked, then their nearest neighbours and some compounds at random.
# Target: Short transient receptor potential channel 4 (Mus musculus) (UniProt Q9QUQ5)
# Sequence (Q9QUQ5 whole entry, looked up): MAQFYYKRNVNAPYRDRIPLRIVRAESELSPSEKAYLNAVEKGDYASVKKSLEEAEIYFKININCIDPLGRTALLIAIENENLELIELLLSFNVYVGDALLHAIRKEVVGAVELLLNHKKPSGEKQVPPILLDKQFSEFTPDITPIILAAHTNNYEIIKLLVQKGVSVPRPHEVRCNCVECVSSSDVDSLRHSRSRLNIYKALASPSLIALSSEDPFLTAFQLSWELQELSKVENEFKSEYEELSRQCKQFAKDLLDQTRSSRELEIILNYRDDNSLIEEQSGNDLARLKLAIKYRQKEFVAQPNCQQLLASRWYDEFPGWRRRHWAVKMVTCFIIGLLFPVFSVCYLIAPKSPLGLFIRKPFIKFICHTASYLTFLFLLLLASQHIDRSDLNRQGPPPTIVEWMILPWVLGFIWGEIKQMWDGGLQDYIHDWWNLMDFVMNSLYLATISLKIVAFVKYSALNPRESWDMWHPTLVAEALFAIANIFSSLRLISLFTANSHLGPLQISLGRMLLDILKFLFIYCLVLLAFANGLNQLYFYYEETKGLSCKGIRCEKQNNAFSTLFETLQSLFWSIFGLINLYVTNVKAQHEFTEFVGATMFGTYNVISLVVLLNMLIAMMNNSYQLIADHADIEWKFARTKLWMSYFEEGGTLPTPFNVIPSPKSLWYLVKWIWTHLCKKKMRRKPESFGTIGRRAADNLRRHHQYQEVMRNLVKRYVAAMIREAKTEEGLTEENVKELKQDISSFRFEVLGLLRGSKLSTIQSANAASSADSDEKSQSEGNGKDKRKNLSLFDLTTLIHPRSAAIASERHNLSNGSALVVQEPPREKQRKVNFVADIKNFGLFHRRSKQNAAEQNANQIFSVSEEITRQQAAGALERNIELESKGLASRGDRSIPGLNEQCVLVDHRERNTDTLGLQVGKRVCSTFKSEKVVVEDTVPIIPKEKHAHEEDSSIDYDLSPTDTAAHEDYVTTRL
# Test: positive allosteric modulators of TRPC4, primary screen, cell-based, mouse TRPC4beta, HEK293 mu-opioid, Fluo-4 calcium (AID 2227);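 for B-score: B-score of integrated fluorescence ratio over time as area under calcium response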
# Conditions: DAMGO EC20, Fluo-4 Ca2+ flux, at 10 µM; active compounds read high
row,SMILES,B-score
1,O=C1c2ccccc2C(=O)c2c1cccc2N1CCN(Cc2ccccc2)CC1,14 (active)
2,O=C1CSC(c2ccc(Cl)cc2)N1 (configuration not stated),inactive
3,CN(C)CCCN(Cc1cc2cc3c(cc2[nH]c1=O)OCCO3)C(=O)NC1CCCCC1,inactive
4,CCn1c(O)c(N=NC(=O)c2cccc(S(=O)(=O)N3CCCCC3)c2)c2ccccc21,15 (active)
5,Cc1ccc(S(=O)(=O)N2CCN(Cc3cccc(C)c3O)CC2)cc1,inactive
6,CCN(CC)CCOCCOc1ccc(Cl)c2ccccc12,21 (active)
7,CC(=O)OCCOCn1cnn2c(=O)c(Br)c(C)nc12,inactive
8,O=C(Nc1cccc(Cl)c1)c1cc([N+](=O)[O-])ccc1N1CCN(CCO)CC1,inactive
9,CCOc1ccc(N2C(=O)/C(=C/c3ccc(C)o3)N(C)C2=S)cc1,inactive
10,O=C(NCc1cccc(Cl)c1)C1CCC(=O)N(C2CC2)C1 (configuration not stated),inactive
11,O=C(NCc1ccccc1)c1ccc(S(=O)(=O)Nc2cccc(C(F)(F)F)c2)cc1,17 (active)
12,Cc1ccc(Cl)cc1N1CCN(C(=O)c2cccc3c(=O)c(C)c(-c4ccccc4)oc23)CC1,24 (active)
13,Cc1cccn2c(=O)c(C=O)c(Nc3ccc(S(N)(=O)=O)cc3)nc12,inactive
14,Cc1ccc(NC(=O)Cc2nnc(SCC(=O)Nc3nncs3)n2C)cc1,inactive
15,Cc1cccc(Cn2c(N3CCN(c4ccccc4)CC3)nc3c2c(=O)n(C)c(=O)n3C)c1,41 (active)
16,C/C(=N\NC(=O)c1cc(-c2ccc(O)cc2)nc2ccccc12)c1cccnc1,inactive
17,CCCCCOc1ccc(CSC2=NCCN2)cc1[N+](=O)[O-],inactive
18,CC(=C1C(=O)c2ccccc2C1=O)N1CCN(c2ccccn2)CC1,inactive
19,Cc1ccc(CN2CCN(c3ncccn3)CC2)c(C)c1,inactive
20,CC[C@@H](C)[C@H](NC(=O)CCc1c(C)c2cc3c4c(oc3c(C)c2oc1=O)CCCC4)C(=O)O,inactive
21,COC(=O)c1c(CCl)noc1C(=O)NC(C)C,inactive

row,SMILES,B-score
1,CC(=O)N1c2ccc(S(=O)(=O)N3CCC(C(=O)N4CCN(c5ccccc5)CC4)CC3)cc2CC1C (configuration not stated),inactive
2,COCCNC(=S)N1CCC(NC(=O)C23CC4CC(CC(C4)C2)C3)CC1,inactive
3,COc1ccc(CSc2nnnn2-c2ccc(C(=O)O)cc2)cc1,inactive
4,FC(F)(F)COc1nc(N2CCCCC2)nc(N2CCNCC2)n1,27 (active)
5,CCCCOc1ccc(CSC(=N)N)cc1[N+](=O)[O-],21 (active)
6,NC(=O)C1=C[C@@H](c2csc3ccccc23)C[C@@H](OCc2ccc(CO)cc2)O1,inactive
7,COc1ccccc1NC(=O)Nc1nc(CC(=O)Nc2ccccc2F)cs1,inactive
8,CC(=O)C12CC(C)=C(C)CC1CC1C3CCC4=CC(=O)CCC4(C)C3CCC12C (configuration not stated),11 (active)
9,O=C(c1ccco1)N1CCN(C(=O)C2CCCN(S(=O)(=O)c3cccc4nsnc34)C2)CC1 (configuration not stated),inactive
10,CCOC(=O)C(CC)/C(C)=N\NC(=O)c1cccc(C)c1 (configuration not stated),inactive
11,CCN1CCN(c2c(Cl)cccc2NC(=O)c2ccc(Br)o2)CC1,11 (active)
12,CN1CCN(c2cc3c(cc2F)c(=O)c(C(=O)O)cn3CCF)CC1,inactive
13,Cc1ncc([N+](=O)[O-])n1CCOC(=O)c1ccc(Br)cc1,inactive
14,O=C(NC1CC1)C1=C[C@H](c2c[nH]c3ccccc23)C[C@H](OCc2ccc(CO)cc2)O1,11 (active)
15,COCCCNC(=O)/C=C/c1ccc(OCc2c(F)cccc2Cl)cc1,inactive
16,O=C(O)c1ccc(Cn2c(=S)[nH]c3cc(Cl)ccc3c2=O)cc1,inactive
17,CCCCN(CC)C(=O)C1CCCN(S(=O)(=O)c2cccc3nsnc23)C1 (configuration not stated),inactive
18,C[C@]12C=CC(=O)C=C1CC[C@@H]1[C@@H]2C(=O)C[C@@]2(C)[C@H]1CC[C@]2(O)C(=O)CO,inactive
19,CCC(=O)/C(=C(/O)c1ccccc1)c1nc2ccccc2[nH]1,inactive
20,COc1ccc(-c2nnn(CC(=O)N(CCO)C(C(=O)NC3CCCC3)c3ccc(F)cc3)n2)cc1 (configuration not stated),inactive
21,CC(C)CC(COCc1ccc(Cl)cc1)N1CCN(C(=O)c2ccc(C(F)(F)F)cc2)CCC1=O (configuration not stated),inactive

row,SMILES,B-score
1,Cc1ccccc1OC/C(O)=C(\C#N)c1nc2ccccc2[nH]1,inactive
2,CC(NC(=O)COc1ccc(-c2ccccc2)cc1)C1CCCO1 (configuration not stated),inactive
3,O=S(=O)(NCCCc1ccccc1)c1ccc(Br)cc1,inactive
4,CC(OC(=O)CCCc1c[nH]c2ccccc12)C(=O)Nc1ccc(S(N)(=O)=O)cc1 (configuration not stated),inactive
5,Cc1sc2nc(SCCO)n(-c3ccccc3)c(=O)c2c1C,inactive
6,Cc1c(-c2nn(C)c(=O)c3ccccc23)oc2ccc(F)cc2c1=O,inactive
7,CC1=C(C(=O)OCC2CCCCC2)C(c2ccc(F)cc2)NC(=O)N1 (configuration not stated),inactive
8,O=c1cc(N2CCCCC2)c(-c2ccccc2)nn1Cc1cccc(F)c1,inactive
9,CCOC12CC(C)(C)CC(C)(CC3=C1C(=O)CC(C)(C)C3)C2 (configuration not stated),inactive
10,COc1cc(S(=O)(=O)Nc2ncn[nH]2)ccc1Cl,inactive
11,CC(=N\NC(=O)c1cc(Br)ccc1O)/C(=N/O)C(=O)Nc1ccccc1,inactive
12,Cc1ccc(C)c(OCCC(=O)Nc2cccc(S(=O)(=O)N3CCCC3)c2)c1,inactive
13,CCn1c2ccccc2c2cc(NC(=O)COC(=O)c3cc(S(=O)(=O)N4CCCCC4)ccc3Cl)ccc21,inactive
14,O=C1/C(=C\c2ccsc2)NC(=S)N1c1ccccc1,inactive
15,C#CCCCc1nc2ccccc2c(=O)n1N,inactive
16,Cc1ccc(C(=O)COC(=O)c2cccc(N3C(=O)c4c(C)nc5ccccc5c4C3=O)c2)cc1C,inactive
17,O=C(/C=C/c1ccc(Cl)c([N+](=O)[O-])c1)c1ccc(O)cc1,inactive
18,CN(C)CCNc1ccc(-c2n[nH]c(=O)c3ccccc23)cc1[N+](=O)[O-],inactive
19,O=C(/C=C/c1ccc(Cl)c([N+](=O)[O-])c1)c1cccnc1,inactive
20,CCOc1ccc(-c2nc(N)ncc2-c2ccccc2OC)c(O)c1,inactive
21,CC1CN(CCOc2ccccc2[N+](=O)[O-])CC(C)O1 (configuration not stated),inactive

row,SMILES,B-score
1,COc1ccc(/C=C2/S/C(=N/N=C3\CC4CCC3(C)C4(C)C)NC2=O)cc1 (configuration not stated),inactive
2,Cc1cccc(N2C(=O)SC(SC(=Nc3ccccc3)Nc3ccccc3)C2=O)c1 (configuration not stated),inactive
3,NC(N)=N/N=C/c1ccc(Cl)c([N+](=O)[O-])c1,16 (active)
4,COc1ccc([N+](=O)[O-])cc1NC(=O)CC1SC(=Nc2cccc(C)c2C)N(/N=C(\C)c2ccc(C)cc2)C1=O (configuration not stated),inactive
5,COc1ccccc1CNC(=O)C1CCN(S(=O)(=O)c2ccc3c(c2)CC(C)N3C(=O)C2CC2)CC1 (configuration not stated),inactive
6,COC(=O)c1c(NC(=O)CN2CCN(S(=O)(=O)c3ccccc3[N+](=O)[O-])CC2)sc2c1CCC(C)C2 (configuration not stated),inactive
7,O=[N+]([O-])c1cc(S(=O)(=O)CCCN2CCOCC2)ccc1F,inactive
8,Cc1ccc(CN2CCN(/N=C/c3cccnc3)CC2)c(C)c1,12 (active)
9,O=C(c1ccc(NS(=O)(=O)c2ccc3[nH]c(=O)[nH]c3c2)cc1)N1CCCCC1,inactive
10,COc1ccc(OCCn2ccnc2C)cc1,inactive
11,Cc1ccc(S(=O)(=O)N2CCN(C(=O)Cc3sc(C)nc3-c3ccc(F)cc3)CC2)c(C)c1,inactive
12,Cc1ccc(C)c(CN2CCC(CNC(=O)Nc3ccc(C)c(F)c3)CC2)c1,10 (active)
13,O=C(Nc1cccc(F)c1)c1coc(=O)c(Br)c1,inactive
14,COC(=O)c1cc(N2CCNCC2)nc2ccccc12,39 (active)
15,CC(C)c1nc(CNC(=O)CC2C(=O)NCCN2Cc2cccc(F)c2F)cs1 (configuration not stated),inactive
16,CC1CC(C)CN(CCOc2cccc3ccccc23)C1 (configuration not stated),11 (active)
17,O=C1c2ccccc2C(=O)c2c1cccc2N1CCN(CCO)CC1,inactive
18,CCCCn1c(=S)[nH]c2ccccc2c1=O,inactive
19,CC(=O)Nc1ccc(C(=O)CSc2nnc(Cc3ccccc3)o2)cc1,inactive
